Source: PubChem (National Center for Advancing Translational Sciences (NCATS))
KDM4E inh = inhibitors of human JMJD2E histone demethylase; B2RXH2; JMJD2E catalytic domain, FDH-coupled NADH fluorescence (FDH is formaldehyde dehydrogenase); Potency, µM (titrated, usually from 57.1 µM), inactives show at the top dose activity change, negative = inhibition, hits mostly inhibitors; actives 1.6% (n = 230,000); AID 2147;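 also: 0% = wells with enzyme and -100% = buffer wells without enzyme; nearly all actives have a fitted effect of over 50% in size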
HTT cytoprotect = protects HTT-Q103 PC12 cells, measured by ATP; PC12 HTT-Q103 induced, cytoprotection, ATP luminescence, 40 h; Potency, µM (titrated, usually from 56.4 µM), inactives show cytoprotection (ATP increase), actives largely listed as activators; actives 0.14% (n = 230,000); active = well fitted curve in the direction sought with a large enough effect; inconclusive = small, poorly fitted or top-dose-only effect, or another doubt; inactive = no such curve, though single readings can be large; an effect the other way counts as inactive or inconclusive; also: % of control where 0% means no effect; nearly all actives have a fitted effect of over 45% in size
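ATP quantification (ATPlite) reports survival of PC12 cells in which tebufenozide, 100 nM final, switches on Htt exon 1 with 103 glutamines linked to GFP; compounds are titrated.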
HPGD block = blocks human HPGD enzyme activity. Potency, µM, for inactives: at the highest dose activity change, negative = inhibition, usual class: inhibitors. P15428. purified HPGD, NADH fluorescence kinetic, PGE2 substrate. actives 4.3% (n = 150,000); also: % is scaled to controls: 0 for no effect and ±100 for the full control effect
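NADH formation kinetics: reaction with 30 uM PGE2 and 1 mM NAD+ (final), 20 nM enzyme, Tris-HCl pH 8 with Tween 20, after 15 min compound preincubation at room temperature. Fluorescence change, last versus first of five reads.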
ALDH1A1 inh = inhibitors of human aldehyde dehydrogenase 1A1; P00352; Purified ALDH1A1, NADH fluorescence, propionaldehyde substrate; Potency, µM (series often up to 75.3 µM), for inactives: at the highest dose activity, negative = inhibition, most hits filed as inhibitors; actives 7.3% (n = 220,000); AID 1030;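 also: plate controls were no enzyme wells and a reference inhibitor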
Target sequence (P00352 whole entry, looked up): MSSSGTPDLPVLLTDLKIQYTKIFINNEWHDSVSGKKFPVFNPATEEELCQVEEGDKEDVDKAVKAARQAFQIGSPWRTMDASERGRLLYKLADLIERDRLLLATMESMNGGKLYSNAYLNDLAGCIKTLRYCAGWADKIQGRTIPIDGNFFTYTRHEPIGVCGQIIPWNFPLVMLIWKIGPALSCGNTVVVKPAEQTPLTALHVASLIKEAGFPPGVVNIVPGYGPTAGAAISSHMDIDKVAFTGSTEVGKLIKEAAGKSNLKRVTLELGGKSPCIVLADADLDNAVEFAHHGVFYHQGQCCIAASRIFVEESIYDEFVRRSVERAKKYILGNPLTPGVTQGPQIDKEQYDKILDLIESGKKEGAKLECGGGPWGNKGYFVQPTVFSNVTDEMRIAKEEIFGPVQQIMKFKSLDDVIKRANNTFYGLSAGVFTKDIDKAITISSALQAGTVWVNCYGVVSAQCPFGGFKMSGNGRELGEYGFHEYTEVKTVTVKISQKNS
Lamin A splicing = changes lamin A minigene splicing in HeLa cells | HeLa LMNA splicing GFP/RFP minigene ratio, 48 h | Potency, µM (titrated, usually from 46.1 µM), inactives show top-dose ratio change, negative = inhibition, usual class: inhibitors | actives 0.01% (n = 200,000); active = well fitted inhibition curve with a large enough effect in the signal ratio, with a control signal flat, not every such curve was filed as active; inconclusive = small, poorly fitted or top-dose-only effect, or effect the other way, or a change in a side signal; the % refers to the signal ratio; also: % is scaled to controls: 0 for no effect and ±100 for the full control effect
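Read-out is the ratio of GFP to DsRed2 object intensity, acquired by 488 nm laser-scanning cytometry on HeLa lamin A-EGFP minigene reporter cells. Compound incubation 48 hrs at 37 °C in Opti-MEM with 2% FBS; DMSO 0.5% final.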
HttQ103 aggreg = reduces HttQ103-GFP aggregates in PC12 cells; PC12 HttQ103-GFP aggregates, Acumen cytometry, 40 h; Potency, µM (series often up to 46.1 µM), for the others: at the top dose activity change, negative = inhibition, usual class: inhibitors; actives 1.1% (n = 220,000); active = well fitted curve in the direction sought with a large enough effect; inconclusive = small, poorly fitted or top-dose-only effect, or another doubt; inactive = no such curve, though single readings can be large; an effect the other way counts as inactive or inconclusive; also: % is scaled to controls: 0 for no effect and ±100 for the full control effect; nearly all actives have a fitted effect of over 60% in size
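PC12 cells stably carrying ecdysone-inducible HTT exon 1 Q103–GFP were induced with tebufenozide (100 nM final) and treated with library compounds in titration. GFP aggregates in lysates were counted by laser scanning cytometry.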
An asterisk follows results filed as active; ? = inconclusive; . = no result given; [ ] = dose if it differs, or a comment. The list is not random: actives were taken first. Their share in the collection is about 9.2%. Unless noted, calls follow the shape of the dose curve; as a rule, active = well fitted inhibition curve with a large enough effect (not every such curve was filed as active); inconclusive = small, poorly fitted or top-dose-only effect, or another doubt; inactive = no such curve, though single readings can be large or run the other way. Potency is read from the fitted curve at half-maximal effect.

SMILES	KDM4E inh	HTT cytoprotect	HPGD block	ALDH1A1 inh	Lamin A splicing	HttQ103 aggreg
C[C@H](NC(=O)c1nc[nH]c1C(=O)N[C@@H](Cc1ccccc1)C(=O)OC(C)(C)C)c1ccccc1	8%	6%[10 µM]	.	18µM*	.	4%[9.22 µM]
COC(=O)c1c(NC(=O)c2cccnc2Cl)sc(C(=O)N(C)C)c1C	-1%	1%[10 µM]	-24%	-14%	-10%	15%
COc1ccc(OC)c(Nc2ccc(C(=O)O)cc2[N+](=O)[O-])c1	7%	17%[10 µM]	16µM*	6%	-8%	-21%
COCCNc1nnc(SCC(=O)c2ccc3c(c2)OCO3)s1	-7%	2%	?	?	14%	-7%
COCCCNC(=O)CCc1nc(-c2ccccc2)no1	6%	-11%[0.074 µM]	?	-10%	-4%	-20%
COc1ccc(CCNC(=O)c2ccc3c(c2)N(Cc2cccc(Cl)c2)C(=O)c2ccccc2S3=O)cc1OC (stereo unspecified)	.	.	.	.	-15%[46 µM]	.
Cc1ccccc1-n1sc2cc(F)ccc2c1=O	11µM*	8%[1.9 µM]	.	0.56µM*	?	?
CCOC(=O)N1CCN(C(=O)c2nn(-c3cc(OC)cc(OC)c3)c(=O)c3ccccc23)CC1	1%	18%[10 µM]	-5%	7%	-6%	10%
Cc1cc(C(=O)CCl)c(C)n1-c1ccon1	-5%	-8%	.	0.63µM*	.	-27%
O=c1c2cc(Br)ccc2nc(-c2ccc([N+](=O)[O-])cc2)n1O	5%	-108%	.	-7%	.	11µM*
COc1cc(/C=C(\C#N)C(=O)N2CCOCC2)ccc1OCc1ccccc1	-17%	-3%	.	-15%	.	2%
O=c1cc(NCc2ccc3c(c2)OCO3)[nH]c(=O)n1-c1ccc(Cl)cc1	-1%	11%	-8%	-7%	2%	-6%
CCOC(=O)N1CCC(NC(=O)c2ccc3c(=O)n4c(nc3c2)CCCC4)CC1	-12%	-14%[0.074 µM]	-6%	2µM*	9%	15%
Cc1[nH]c2ccc(C(=O)N3CCCCC3)cc2c1C	8%	-44%	.	3%	-4%[46 µM]	-15%
CCOC(=O)C1=C(O)/C(=C\c2cccs2)N=C1C	-11%	-30%[10 µM]	-9%	-3%	-2%	-26%
NC(=O)c1ccc(NC(=O)CN2CCN(c3ccc(Cl)cc3)CC2)cc1	24%	.	.	22µM*	.	?
Cc1ccc(Cl)cc1N1CCN(Cc2nc3ccsc3c(=O)[nH]2)CC1	-3%	-15%	-4%	7%	-7%	-31%
Cc1nc(CNS(=O)(=O)c2cc(C)c(C)cc2C)cs1	-1%	6%[10 µM]	-9%	13µM*	-2%	10%
NC(=O)C(=CNc1nc(-c2ccc(Cl)c(Cl)c2)cs1)C(N)=O	7.9µM*	-7%[10 µM]	.	.	.	-1%[9.22 µM]
CCOC(=O)C1=C(C)NC(=S)NC1c1ccc(OC(=O)c2ccco2)cc1 (stereo unspecified)	0%	8%[10 µM]	-10%	2.2µM*	-4%	1%
Cc1ccc2nc(-c3ccncc3)c(Nc3ccccc3)n2c1	?	8%[10 µM]	?	?	0%	14%
Cc1cccc(NC(=S)NC(C)(C)CC(C)(C)C)c1	-8%	8.9µM*	.	3%	-11%[46 µM]	?
O=C(Nc1cccnc1)c1sc2cccc(F)c2c1Cl	-3%	-29%	.	?	?	-30%
Cc1ccc(CCNC(=O)CN(C)S(=O)(=O)c2cnc[nH]2)cc1	3%	-17%[10 µM]	-6%	-8%	-14%	-14%
CCC(=O)O[C@H]1C(O[C@@H]2C(C)[C@H](O[C@H]3C[C@@](C)(OC)C(O)C(C)O3)C(C)C(=O)OC(CC)[C@@](C)(O)C(O)[C@H](C)C(=O)C(C)C[C@]2(C)O)OC(C)CC1N(C)C (stereo partly specified)	-21%	-113%	?	9%	.	.
CC(C)C(NC=C1C(=O)OC(C)(C)OC1=O)C(=O)O (stereo unspecified)	-6%	-8%	-7%	8.9µM*	12%	-8%
CCOC(=O)c1nnn(-c2nonc2N)c1CN(C)C1CCCCC1	5%	12%	-7%	2µM*	1%	-10%
CCOCCCNC(=O)/C(C#N)=C/c1ccc(Cl)c([N+](=O)[O-])c1	20µM*	-6%	.	10µM*	?	5%
